Molecules are shown by their SMILES. Compounds without any hit were thinned out: in the full panel of roughly 83,000, 20% have a hit.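 Percent growth is the endpoint: 0 to 100 indicates growth inhibition (40 means 60% inhibition), 0 means no net growth, and negative values indicate cell death.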 Unmarked numbers belong to inactive results. Activity calls are given as the source filed them. Rule for the calls: active = growth percent below 10; inactive = the rest.

For this experiment, the system named is MALME-3M melanoma. The experiment in a line: NCI-60 one-dose screen, 48 h (100 = growth as untreated, 0 = no growth, -100 = all killed). Particulars: 10 µM unless noted.
Take `CC1(C)Oc2cc3oc(=O)ccc3cc2C[C@@H]1OCCOS(=O)(=O)c1ccc(C#N)cc1`: the growth was 93.6%.

In the case of `COC(=O)/C=C/c1cc(O)c2oc(-c3ccc(O)c(O)c3)c(C(=O)OC)c2c1`, the growth is 57.4%.

Consider `CC1=C[C@@H]2c3c(c(O)c(O)c4oc5cc(O)cc(O)c5c(=O)c34)[C@@H](c3cc(O)c(O)c4oc5cc(O)cc(O)c5c(=O)c34)[C@@H]2C(C)(C)C1`, for which the growth is -10.3% (active).

`COc1ccc(C(=O)CN2C(=O)NC(c3ccccc3)(c3ccccc3)C2=O)cc1`: the growth is 108%.

For `Cc1c(C(N)=O)sc2c1c(=O)n(Cc1ccccc1)c1nnc(S(C)(=O)=O)n21`, the growth is 92.4%.

In the case of `CC(C)OC(=O)[C@H](C)N[P@@](=O)(OC[C@@]1(C)O[C@@H](n2cc(F)c(N)nc2=O)C[C@@H]1O[P@](=O)(N[C@@H](C)C(=O)OC(C)C)Oc1ccccc1)Oc1ccccc1`, the growth is 91.1%.

For the molecule `COc1cc(-c2nc(/C=C3/C(=O)Nc4ccccc43)c3ccccn23)cc(OC)c1OC`, the growth was 74.4%.

Regarding `CC([C@H]1CC=C2C3CCC4=C[C@@H](N(C)C)CC[C@]4(C)C3CC[C@@]21C)N(C)C` (some centres not stated), the growth was 83.9%.

For `CCS(=O)(=O)OCCO[C@H]1Cc2cc3ccc(=O)oc3cc2OC1(C)C`, the growth is 105%.

For the molecule `CC1(C)NCCC[C@]2(C)[C@H]3CC=C4[C@@H]5C[C@](C)(COC(=O)c6ccccc6C(=O)O)CC[C@]5(C)CC[C@@]4(C)[C@]3(C)CC[C@@H]12`, the growth is 66.3%.

On to `O=C1c2ccccc2CCc2ccccc21`, for which the growth was 98%.

`CCCCCCCCCCCCCCCCC(=O)O.CCCCCCCCCCCCCCCCCC(=O)O.CCCCCCCCCCCCCCCCCC(=O)O.CCCCCCCCCCCCCCCCCC(=O)O.CCCCCCCCCCCCCCCCCC(=O)O.CO[CH-]OC12COC1CC(O)C1(C)C(O)C(OC(C)O)C3=C(C)C(OC(=O)C(O)C([NH-])c4ccccc4)CC(O)(C(OC(=O)c4ccccc4)C21)C3(C)C.[Cu+].[Zn].[Zn].[Zn].[Zn].[Zn]` (configuration not stated): the growth was 69.5%.

As to `C=CCN(C)C`, the growth is 111%.

Take `Cc1ccc(C(=O)NN)cc1`: the growth is 117%.

In the case of `Cc1c(CN(C)C)cc(C(C)C)cc1C(C)C`, the growth is 124%.

Turning to `CC1(c2ccc(Br)cc2)NC(=O)NC1=O` (configuration not stated), the growth was 113%.

Regarding `C=C(C)[C@@H]1CC[C@]2(COC(=O)c3ccccc3C(=O)O)CC[C@]3(C)[C@H](CC[C@@H]4[C@@]5(C)CCCNC(C)(C)[C@@H]5CC[C@]43C)[C@@H]12`, the growth was 68.2%.

Turning to `COC1=C(OC)C(=O)c2ccccc2C1=O`, the growth was 126%.

Take `C=C1CCC2C3(C)COC(c4ccccc4)OC3CCC2(C)C1C/C=C1/C(=O)OCC1O` (configuration not stated): the growth was 99.8%.

As to `CCCCCC(=C/c1ccccc1)/C=N/N=C(N)N`, the growth was 37%.

Turning to `O=C1C(Cl)=C(SC2=NCCN2)C(=O)c2ccccc21`, the growth is -50.3% (active).

Regarding `COC(=O)Nc1nc2ccc(C(=O)c3ccccc3N(C)C3COC3)cc2[nH]1`, the growth was 58.8%.

(Values after PubChem BioAssay (NCI).)
